PubChem BioAssay (NCATS)
Inconclusive results are not listed. The source made the active and inactive calls. Unless noted, calls come from the whole dose curve; as a rule, active = well fitted curve in the direction sought with a large enough effect; inconclusive = small, poorly fitted or top-dose-only effect, or another doubt; inactive = no such curve, though single readings can be large; an effect the other way counts as inactive or inconclusive.

Tests used:
[1] = target: ATP-dependent 6-phosphofructokinase (Trypanosoma brucei brucei) (UniProt O15648); experiment: qHTS Assay to Find Inhibitors of T. brucei phosphofructokinase: hit validation (AID 492961);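 note: luminescence reports ADP formed as PFK phosphorylates fructose-6-phosphate with ATP; % is set by controls: 0 for no effect and ±100 for the full control effect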
Summary of the method: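 Inhibition of parasite PFK is measured as reduced ADP formation, quantified via luciferase after ATP depletion. Assay used 0.1 mM ATP, 0.5 mM F6P, 1.25 nM enzyme, 45 min incubation.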

[2] = target: Luciferin 4-monooxygenase (Photinus pyralis) (UniProt P08659); experiment: Biochemical firefly luciferase enzyme assay for NPC (AID 624030);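 note: purified P. pyralis luciferase at 10 nM with luciferin and ATP substrate; 0% = DMSO and -100% = full luciferase inhibition by PTC124 control; nearly all actives have a fitted effect of over 70% in size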
Summary of the method: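 Purified P. pyralis luciferase at 10 nM in 50 mM Tris Acetate (final), luminescence read within 5 minutes of enzyme addition to compounds. Activity normalised to PTC124 versus DMSO; concentration-response curves classed by r2, magnitude and activity.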

[3] = S16 Schwann cell PMP22 intronic element beta-lactamase assay (AID 624044; calls by dose curve; note: nearly all actives have a fitted effect of over 15% in size; note: potency is the fitted concentration of half-maximal effect;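 for ratio activity, negative = inhibition: 0% = DMSO and -100% = potassium clavulanate positive control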); conditions: S16 rat Schwann cells, PMP22 element beta-lactamase FRET, 24 h; ratio activity, negative = inhibition: at 38.3 µM (top of the series)
Summary of the method: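 Rat S16 Schwann cells with beta-Lac driven by a PMP22 intronic element, compound-treated 24 h at 37 °C. LiveBLAzer FRET B/G read: 460 nm normalized to potassium clavulanate vs DMSO; 535 nm FRET as viability; concentration-effect curves classified.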

[4] = qHTS profiling for inhibitors of Plasmodium falciparum proliferation (AID 504749); note: potency is the fitted concentration of half-maximal effect;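 for activity, negative = inhibition: 0% = DMSO vehicle and full inhibition = artemisinin control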; for all read-outs here: nearly all actives have a fitted effect of over 60% in size; conditions: P. falciparum in erythrocytes, SYBR Green DNA, 72 h; for activity, negative = inhibition: at 28.7 µM (top of the series)
Summary of the method: (§1)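 P. falciparum-infected erythrocytes (0.3% parasitemia, 2.5% hematocrit) incubated with compound 72 h at 37 C, 5% CO2. Parasite DNA detected by SYBR Green after lysis, overnight at room temperature; normalised to 0.29 uM artemisinin and DMSO.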

[5] = tested on: AA1029; experiment: as above; conditions: P. falciparum in erythrocytes, SYBR Green DNA, 72 h; series mostly up to 28.7 µM
Summary of the method: as §1

[6] = tested on: CP185; experiment: as above; conditions: P. falciparum in erythrocytes, SYBR Green DNA, 72 h; series mostly up to 28.7 µM
Summary of the method: as §1

[7] = tested on: CP192; experiment: as above; conditions: P. falciparum in erythrocytes, SYBR Green DNA, 72 h; series mostly up to 28.7 µM
Summary of the method: as §1

[8] = tested on: CP211; experiment: as above; conditions: P. falciparum in erythrocytes, SYBR Green DNA, 72 h; series mostly up to 28.7 µM
Summary of the method: as §1

[9] = tested on: CP238; experiment: as above; conditions: P. falciparum in erythrocytes, SYBR Green DNA, 72 h; series mostly up to 28.7 µM
Summary of the method: as §1

[10] = tested on: CP262; experiment: as above; conditions: P. falciparum in erythrocytes, SYBR Green DNA, 72 h; series mostly up to 28.7 µM
Summary of the method: as §1

[11] = tested on: CP269; experiment: as above; conditions: P. falciparum in erythrocytes, SYBR Green DNA, 72 h; series mostly up to 28.7 µM
Summary of the method: as §1

[12] = tested on: CP286; experiment: as above; conditions: P. falciparum in erythrocytes, SYBR Green DNA, 72 h; series mostly up to 28.7 µM
Summary of the method: as §1

[13] = tested on: CP315; experiment: as above; conditions: P. falciparum in erythrocytes, SYBR Green DNA, 72 h; series mostly up to 28.7 µM
Summary of the method: as §1

[14] = tested on: CP329; experiment: as above; conditions: P. falciparum in erythrocytes, SYBR Green DNA, 72 h; series mostly up to 28.7 µM
Summary of the method: as §1

[15] = tested on: Dd2; experiment: as above; conditions: P. falciparum in erythrocytes, SYBR Green DNA, 72 h; series mostly up to 28.7 µM
Summary of the method: as §1

[16] = tested on: ECU; experiment: as above; conditions: P. falciparum in erythrocytes, SYBR Green DNA, 72 h; series mostly up to 28.7 µM
Summary of the method: as §1

[17] = tested on: FAB9; experiment: as above; conditions: P. falciparum in erythrocytes, SYBR Green DNA, 72 h; series mostly up to 28.7 µM
Summary of the method: as §1

[18] = tested on: JCK; experiment: as above; conditions: P. falciparum in erythrocytes, SYBR Green DNA, 72 h; series mostly up to 28.7 µM
Summary of the method: as §1

[19] = tested on: N140; experiment: as above; conditions: P. falciparum in erythrocytes, SYBR Green DNA, 72 h; series mostly up to 28.7 µM
Summary of the method: as §1

[20] = tested on: PC49; experiment: as above; conditions: P. falciparum in erythrocytes, SYBR Green DNA, 72 h; series mostly up to 28.7 µM
Summary of the method: as §1

Luciferin 4-monooxygenase (Photinus pyralis), sequence (P08659 whole entry, looked up): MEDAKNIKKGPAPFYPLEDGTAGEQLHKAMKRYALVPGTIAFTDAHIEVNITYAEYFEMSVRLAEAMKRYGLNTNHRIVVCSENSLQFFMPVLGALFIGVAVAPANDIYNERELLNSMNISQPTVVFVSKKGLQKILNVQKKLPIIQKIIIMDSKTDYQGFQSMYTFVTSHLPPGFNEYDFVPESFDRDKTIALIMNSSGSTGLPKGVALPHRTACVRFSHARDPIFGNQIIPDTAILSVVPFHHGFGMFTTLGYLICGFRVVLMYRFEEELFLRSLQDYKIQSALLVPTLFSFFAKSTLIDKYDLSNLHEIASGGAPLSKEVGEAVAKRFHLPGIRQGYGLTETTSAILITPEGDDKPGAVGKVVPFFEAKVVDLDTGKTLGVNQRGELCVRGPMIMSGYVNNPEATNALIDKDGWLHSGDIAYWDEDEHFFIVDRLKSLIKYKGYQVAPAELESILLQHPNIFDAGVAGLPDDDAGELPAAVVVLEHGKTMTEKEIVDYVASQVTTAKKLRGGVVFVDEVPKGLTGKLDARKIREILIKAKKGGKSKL
ATP-dependent 6-phosphofructokinase (Trypanosoma brucei brucei), sequence (O15648 whole entry, looked up): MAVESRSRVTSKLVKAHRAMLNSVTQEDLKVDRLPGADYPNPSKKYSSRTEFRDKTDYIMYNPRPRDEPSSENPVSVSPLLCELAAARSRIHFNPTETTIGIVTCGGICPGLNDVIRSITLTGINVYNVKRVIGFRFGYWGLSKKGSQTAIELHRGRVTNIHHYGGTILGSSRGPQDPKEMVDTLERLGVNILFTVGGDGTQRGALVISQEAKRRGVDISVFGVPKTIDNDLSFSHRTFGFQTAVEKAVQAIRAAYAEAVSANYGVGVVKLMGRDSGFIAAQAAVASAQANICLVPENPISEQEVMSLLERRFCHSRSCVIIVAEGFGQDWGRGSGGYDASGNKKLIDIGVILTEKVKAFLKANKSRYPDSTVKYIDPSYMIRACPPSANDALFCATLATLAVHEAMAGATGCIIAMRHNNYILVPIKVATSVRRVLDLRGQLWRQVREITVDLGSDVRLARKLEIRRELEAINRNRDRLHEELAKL

OC[C@@H](O)C(O[C@@H]1O[C@@H](CO)[C@H](O)[C@H](O)[C@H]1O)[C@H](O)[C@@H](O)CO (some centres not stated)
inactive: Potency [1] | Potency [2] | Potency [3] | activity, negative = inhibition ([4]; parasite line A) 12% | activity, negative = inhibition ([4]; parasite line B) 4.36% | Potency [5] | Potency [6] | Potency [7] | Potency [8] | Potency [9] | Potency [10] | Potency [11] | Potency [12] | Potency [13] | Potency [14] | Potency [15] | Potency [16] | Potency [17] | Potency [18] | Potency [19] | Potency [20]

COC(=O)C1C2CC3c4[nH]c5cc(OC)ccc5c4CCN3CC2CC(OC)C1OC (configuration not stated)
inactive: Potency [1] | Potency [2] | Potency [3] | activity, negative = inhibition ([4]; parasite line A) 2.01% | activity, negative = inhibition ([4]; parasite line B) -6.18% | Potency [5] | Potency [6] | Potency [7] | Potency [8] | Potency [9] | Potency [10] | Potency [11] | Potency [12] | Potency [13] | Potency [14] | Potency [15] | Potency [16] | Potency [17] | Potency [18] | Potency [19] | Potency [20]

CC(=O)O[C@]1(C(C)=O)CCC2C3CCC4=CC(=O)CCC4(C)C3(F)C(O)CC21C (some centres not stated)
inactive: Potency [1] | Potency [2] | Potency [3] | activity, negative = inhibition ([4]; parasite line A) 7.47% | activity, negative = inhibition ([4]; parasite line B) -19% | Potency [5] | Potency [6] | Potency [7] | Potency [8] | Potency [9] | Potency [10] | Potency [11] | Potency [12] | Potency [13] | Potency [14] | Potency [15] | Potency [16] | Potency [17] | Potency [18] | Potency [19] | Potency [20]

CCCCCOC(=O)Nc1nc(=O)n(C2O[C@H](C)[C@@H](O)[C@@H]2O)cc1F (some centres not stated)
inactive: Potency [1] | Potency [2] | Potency [3] | activity, negative = inhibition ([4]; parasite line A) -10.4% | activity, negative = inhibition ([4]; parasite line B) 12.5% | Potency [5] | Potency [6] | Potency [7] | Potency [8] | Potency [9] | Potency [10] | Potency [11] | Potency [12] | Potency [13] | Potency [14] | Potency [15] | Potency [16] | Potency [17] | Potency [18] | Potency [19] | Potency [20]

CC1(C)O[C@@H]2C[C@H]3[C@@H]4CCC5=CC(=O)C=C[C@]5(C)[C@H]4C(O)C[C@]3(C)[C@]2(C(=O)CO)O1 (some centres not stated)
inactive: Potency [1] | Potency [2] | Potency [3] | activity, negative = inhibition ([4]; parasite line A) -12.4% | activity, negative = inhibition ([4]; parasite line B) -28% | Potency [6] | Potency [7] | Potency [8] | Potency [9] | Potency [10] | Potency [11] | Potency [12] | Potency [14] | Potency [17] | Potency [18]
active: Potency [19] 11.2 µM

CCCSS/C(CCO)=C(/C)N(C=O)Cc1cnc(C)nc1N
inactive: Potency [1] | Potency [2] | activity, negative = inhibition ([4]; parasite line A) -20.8% | activity, negative = inhibition ([4]; parasite line B) -22.2% | Potency [5] | Potency [6] | Potency [7] | Potency [8] | Potency [9] | Potency [10] | Potency [11] | Potency [12] | Potency [13] | Potency [14] | Potency [15] | Potency [16] | Potency [17] | Potency [18] | Potency [19] | Potency [20]

C[C@]12CC[C@@H]3c4ccc(O)cc4C[C@@H](CCCCCCCCCS(=O)CCCC(F)(F)C(F)(F)F)C3[C@@H]1CC[C@@H]2O (some centres not stated)
inactive: Potency [1] | Potency [2] | Potency [3] | Potency [10] | Potency [13]
active: Potency ([4]; parasite line A) 11.2 µM | Potency ([4]; parasite line B) 10 µM | Potency [5] 7.08 µM | Potency [6] 8.91 µM | Potency [9] 7.94 µM | Potency [12] 11.2 µM | Potency [15] 7.08 µM | Potency [16] 3.55 µM | Potency [17] 8.91 µM | Potency [18] 17.8 µM | Potency [19] 2.24 µM

CC(=O)CC(c1ccccc1)C1C(=O)Oc2ccccc2C1=O (configuration not stated)
inactive: Potency [1] | Potency [2] | Potency [3] | activity, negative = inhibition ([4]; parasite line A) 13.7% | activity, negative = inhibition ([4]; parasite line B) 9.27% | Potency [5] | Potency [6] | Potency [7] | Potency [8] | Potency [9] | Potency [10] | Potency [11] | Potency [12] | Potency [13] | Potency [14] | Potency [15] | Potency [16] | Potency [17] | Potency [18] | Potency [19] | Potency [20]

CC(=O)OC1C([N+]2(C)CCCCC2)C[C@H]2C3CC[C@H]4C[C@H](OC(C)=O)C([N+]5(C)CCCCC5)CC4(C)C3CCC12C (some centres not stated)
inactive: Potency [1] | Potency [2] | Potency [3] | activity, negative = inhibition ([4]; parasite line A) -25% | activity, negative = inhibition ([4]; parasite line B) 8.8% | Potency [5] | Potency [6] | Potency [9] | Potency [10] | Potency [12] | Potency [15] | Potency [16] | Potency [17] | Potency [18] | Potency [19] | Potency [20]

CC(=O)C1(O)Cc2c(O)c3c(c(O)c2C(OC2CC(N)C(O)C(C)O2)C1)C(=O)c1c(O)cccc1C3=O (configuration not stated)
active: Potency [3] 99.9 nM | Potency ([4]; parasite line A) 5.01 µM | Potency ([4]; parasite line B) 11.2 µM | Potency [5] 5.01 µM | Potency [6] 7.94 µM | Potency [7] 10.7 µM | Potency [8] 9.53 µM | Potency [9] 8.91 µM | Potency [10] 12 µM | Potency [11] 15.1 µM | Potency [12] 3.16 µM | Potency [14] 12 µM | Potency [15] 4.47 µM | Potency [16] 8.91 µM | Potency [17] 11.2 µM | Potency [18] 12.6 µM | Potency [19] 7.08 µM | Potency [20] 6.31 µM
inactive: Potency [1]

C=C(CC[C@@H](C)[C@H]1CCC2[C@]1(C)CC[C@]13C[C@@]14CCC(OC(=O)/C=C/c1ccc(O)c(OC)c1)C(C)(C)[C@@H]4CC[C@@]23C)C(C)C (some centres not stated)
inactive: Potency [1] | Potency [2] | activity, negative = inhibition ([4]; parasite line A) 3.06% | activity, negative = inhibition ([4]; parasite line B) 1.72% | Potency [5] | Potency [6] | Potency [7] | Potency [8] | Potency [9] | Potency [10] | Potency [11] | Potency [12] | Potency [13] | Potency [14] | Potency [15] | Potency [16] | Potency [17] | Potency [18] | Potency [19] | Potency [20]
